CF NFkB inh – cystic fibrosis NF-kB activation inhibition. KKLEB NF-kB-GFP reporter, PAF-induced, GFP fluorescence overnight. inhibition, % at 5 µM. 360,000 tested, 0.86% active. AID 588850;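 active = at least 50% inhibition at 5 µM, scaled per plate between neutral and stimulator controls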;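 note: PAF is a Pseudomonas aeruginosa culture filtrate used as stimulus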
KKLEB cytotox – CF airway cell cytotoxicity counter-screen. activity change (cytotoxicity), % at 5 µM. AID 602141. KKLEB CF airway cells viability, ATPlite luminescence, overnight; stronger effect = lower value; cells stimulated with P. aeruginosa culture filtrate. 360,000 tested, 0.36% active;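 active = corrected activity change at or below -50% at 5 µM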
EWS-Fli block – EWS/Fli transcriptional activity inhibition; A673 NR0B1-luciferase reporter, viability-normalised; inhibition, % at 12.6 µM; 350,000 tested, 0.67% active; AID 651661;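 active = mean inhibition of at least 50% after viability correction, with every replicate also passing that limit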;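 note: firefly luciferase signal divided by Alamar Blue viability fluorescence both relative to DMSO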
PAX8 inh HTS – PAX8 transcriptional activity inhibition; RMG-I TPO-luciferase reporter, SteadyGlo, 24 h; inhibition, % at 12.6 µM; 360,000 tested, 1.2% active; AID 652154;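 active = mean replicate inhibition at least 60% with every replicate also reaching 60%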;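 note: luciferase light reporting Pax8 driven TPO promoter activity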
Shn3 inh set2 – inhibitors of Schnurri-3 3'UTR reporter in osteoblasts; Clone20 osteoblast Shn3 3'UTR firefly luciferase, 24 h; inhibition, % at 12.5 µM; 360,000 tested, 0.52% active; AID 588674;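 active = mean inhibition of at least 75% with every replicate also reaching 75%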
LGR2 inh – blocks bursicon-induced cAMP signaling via Drosophila LGR2. AID 720647. inhibition, % at 9.99 µM. 380,000 tested, 0.35% active. HEK293 LGR2, CRE-luciferase, bursicon-stimulated, 4 h;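 active = drop in luminescence signal, shown as inhibition above about 50% in the replicate tests, limit read from the data, passing the limit was not always enough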;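 note: agonist challenge used bursicon conditioned medium at about half maximal strength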
Each line names hits and unclear results; the compound was inactive in the other large screens. Compounds with a hit are over-represented: about 2% of the library has one in this group of screens.

C[C@@H]1CN([C@@H](C)CO)C(=O)c2cc(NS(=O)(=O)c3ccc(F)cc3)ccc2O[C@@H]1CN(C)S(C)(=O)=O	none (no result: CF NFkB inh, KKLEB cytotox, PAX8 inh HTS, Shn3 inh set2)
CCc1n[n+](CC(=O)c2ccccc2)c(N)s1	EWS-Fli block 59, LGR2 inh 81
CC(C)C#Cc1cnc2c(c1)C(=O)N([C@H](C)CO)C[C@H](C)[C@@H](CN(C)C(=O)Cc1ccncc1)O2	none (no result: CF NFkB inh, KKLEB cytotox, Shn3 inh set2)
Cc1onc(C(=O)N2CCN(C(c3ccccc3)c3ccccc3)CC2)c1[N+](=O)[O-]	PAX8 inh HTS 97.5
CCc1cnc(N2[C@@H](C#N)[C@@H](c3ccc(C#CC(C)C)cc3)[C@@H]2CO)s1	PAX8 inh HTS 113.2 (no result: CF NFkB inh, KKLEB cytotox, Shn3 inh set2)
C[C@H](CO)N1C[C@H](C)[C@@H](CN(C)Cc2ccc(C(F)(F)F)cc2)Oc2ccc(NC(=O)CCCCCC(=O)Nc3ccccc3N)cc2C1=O	none (no result: CF NFkB inh, KKLEB cytotox, Shn3 inh set2)
CCS(=O)(=O)N[C@H]1C=C[C@@H](CC(=O)N2CCCCC2)O[C@@H]1CO	none (no result: CF NFkB inh, KKLEB cytotox, Shn3 inh set2)
CCOC(=O)C1(C)CCN1C(=O)c1ccccc1OC(F)(F)F (stereo unspecified)	none
COCCn1c(SCC(=O)c2c(-c3ccccc3)n(C)c3ccccc23)nnc1-c1ccncc1	none (no result: EWS-Fli block)
O=C(C[C@@H]1CC[C@H](NC(=O)Nc2ccc(C(F)(F)F)cc2)[C@H](CO)O1)NCc1cccc(F)c1	none (no result: CF NFkB inh, KKLEB cytotox, Shn3 inh set2)
O=[N+]([O-])c1ccc(N2CCN(Cc3ccccc3)CC2)c2c1no[n+]2[O-]	KKLEB cytotox -61, PAX8 inh HTS 99, LGR2 inh 102
CC(C)N=c1cc2n(-c3ccc(Cl)cc3)c3ccccc3nc-2cc1Nc1ccc(Cl)cc1	CF NFkB inh 92 (no result: LGR2 inh)
CC(=O)C1=C(C)NC(SCC(=O)c2cc(Cl)ccc2Cl)=C(C#N)C1c1ccco1 (stereo unspecified)	Shn3 inh set2 81.2 (no result: PAX8 inh HTS)
COc1ccc2c3c([nH]c2c1)[C@H](CO)N(C(=O)Nc1cccc(F)c1)CC31CCN(S(=O)(=O)c2cccc(C)c2)CC1	PAX8 inh HTS 106 (no result: CF NFkB inh, KKLEB cytotox, Shn3 inh set2)
CCC(=O)N[C@H]1C=C[C@H](CC(=O)NCc2ccccc2F)O[C@@H]1CO	none (no result: CF NFkB inh, KKLEB cytotox, Shn3 inh set2)
C[C@@H]1CCCCO[C@@H](CN(C)S(C)(=O)=O)[C@H](C)CN([C@@H](C)CO)C(=O)c2cc(NC(=O)Nc3ccc(C(F)(F)F)cc3)ccc2O1	none (no result: CF NFkB inh, KKLEB cytotox, Shn3 inh set2)
CCOc1ccc(N=C2SCCCN2C(=O)c2c(CC)noc2C)cc1	none (no result: EWS-Fli block)
C[C@@H]1CN([C@@H](C)CO)C(=O)Cc2cc(NC(=O)Nc3ccc4c(c3)OCO4)ccc2O[C@H]1CN(C)CC1CCCCC1	PAX8 inh HTS 82.5 (no result: CF NFkB inh, KKLEB cytotox, Shn3 inh set2)
C[C@H](CO)N1C[C@H](C)[C@@H](CN(C)C(=O)Nc2ccc3c(c2)OCO3)Oc2ccc(NS(=O)(=O)c3cccs3)cc2C1=O	none (no result: CF NFkB inh, KKLEB cytotox, PAX8 inh HTS, Shn3 inh set2)
COc1ccc(/C=C/C(=O)NCCc2ccc(OC)c(OC)c2)cc1	none (no result: EWS-Fli block)
O=C(O)c1ccc(-c2nc(-c3ccccc3)c(-c3cccs3)[nH]2)cc1	none
Cc1ccc(N=c2ssnc2Cl)cc1	Shn3 inh set2 88 (no result: EWS-Fli block, LGR2 inh)
COc1ccc([C@@]23Oc4cc(OC)cc(OC)c4[C@]2(O)[C@H](O)[C@H](C(=O)N(C)C)[C@H]3c2ccccc2)cc1	CF NFkB inh 60, PAX8 inh HTS 87, Shn3 inh set2 91, LGR2 inh 99
Cc1ccc(-n2ncc3c(=O)n(CC(=O)N4CCN(C(=O)c5ccco5)CC4)cnc32)cc1	PAX8 inh HTS 73
O=C(c1ccccc1)C(CN1CCCCC1)c1ccccc1 (stereo unspecified)	CF NFkB inh 85, KKLEB cytotox -63, EWS-Fli block 69, PAX8 inh HTS 69, Shn3 inh set2 inconclusive, LGR2 inh inconclusive
O=C1CCc2cccc(O)c2N1	Shn3 inh set2 94.0
CCCNC(=O)c1nnsc1S(=O)(=O)c1ccc(Cl)cc1	CF NFkB inh 88.9, PAX8 inh HTS 112.0, Shn3 inh set2 92.0, LGR2 inh 96.2
CC(C)(C)NC(=O)c1cccc(NC(=O)c2ccc3c(c2)C(=O)N(C(C)(C)C)C3=O)c1	LGR2 inh 83.2
Cc1ccc(Cl)cc1N1CCN(C(=O)c2cc3c(=O)[nH]c4ccccc4c3n2C)CC1	LGR2 inh 64.5 (no result: EWS-Fli block)
O=C1C=CC(=O)N1Cc1ccncc1	none
